Our source for the composite z-score and z-score values is PubChem BioAssay.

Active and inactive are the calls of the source.

Experiment [1] in a line: small molecules captured by biotinylated probe aFSTL3 – biochemical, small-molecule microarray, fluorescence 635/667, stem cell growth factor project, primary screen (AID 1064).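 Also: measures binding of the biotinylated anti-FSTL3 antibody to printed compounds.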 Particulars: higher = more signal.
Experiment [2] is described as follows: binders from COS7 lysate, DM2A8 probe, primary screen, torsin A project, cell lysate, small-molecule microarray, fluorescence 635/667 (AID 1065). As to conditions: higher = more signal, COS7 lysate expressing mutant human TOR1A.
Experiment [3] is described as follows: small molecules captured by biotinylated probe aFGF2 – biochemical, small-molecule microarray, fluorescence 635/667, stem cell growth factor project, primary screen (AID 1067).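 Also: measures binding of biotinylated aFGF2 protein to printed compounds on slides; z-score merges feature fluorescence and signal-to-noise across triplicate slides.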 Particulars: higher = more signal.
Experiment [4] is described as follows: small molecules captured by biotinylated probe aFGF10 – biochemical, small-molecule microarray, fluorescence 635/667, stem cell growth factor project, primary screen (AID 1071).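 Also: score merges 667 nm spot intensity and signal to noise from triplicate slides.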 Particulars: higher = more signal.
The target of experiment [5] is Neurogenic locus notch homolog protein 2 (Homo sapiens) (UniProt Q04721). Description: small molecules binding Notch2 protein – biochemical, small-molecule microarray, 635 nm fluorescence, stem cell growth factors, primary screen (AID 1073). As to conditions: higher = more signal.
Experiment [6] concerns the target Pro-neuregulin-1, membrane-bound isoform (Homo sapiens) (UniProt Q02297). The experiment is described as follows: small molecules binding neuregulin-1 protein – biochemical, small-molecule microarray, fluorescence 635/667, psychiatric disease protein project, primary screen (AID 1075).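 Also: score combines 667 nm spot fluorescence with signal to noise.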 As to conditions: NRG1 binding, 635 nm fluorescence, higher = more signal.
Experiment [7] relates to Neuregulin-1 EGF-like domain. Description: small molecules binding NRG1 EGF domain – biochemical, small-molecule microarray, 635 nm fluorescence, primary screen (AID 1081).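 Also: binding of the protein to compounds printed on small-molecule microarray slides.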 Particulars: higher = more signal.
A short description of experiment [8]: FRG1 expression reporter modulators in myotubes – cell-based, C2C12 myotubes, firefly/Renilla luciferase, luminescence, FRG1 inhibition for FSHD, primary screen (AID 1084). Particulars: FRG1 promoter luciferase, higher = more signal, called active from +8 up or from −8 down.
Experiment [9] is described as follows: small molecules captured by biotinylated probe aFST – biochemical, small-molecule microarray, fluorescence 635/667, stem cell growth factor project, primary screen (AID 1086).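 Also: score merges 667 nm fluorescence with signal-to-noise of each printed compound spot.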 Particulars: higher = more signal.
A short description of experiment [10]: binders of probe aHhip on microarray, primary screen, stem cell growth factor project, biochemical, small-molecule microarray, fluorescence 635/667 (AID 1087).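 Also: score merges spot fluorescence at 667nm with spot signal to noise ratio.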 Particulars: higher = more signal.
Experiment [11] has as its system PRMT1 (protein arginine N-methyltransferase 1). The experiment is described as follows: small molecules binding arginine methyltransferase PRMT1 – biochemical, small-molecule microarray, 635 nm fluorescence, primary screen (AID 1088).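 Also: binding of Prmt1 protein to compounds spotted on small-molecule microarray slides.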 As to conditions: higher = more signal.
A short description of experiment [12]: growth effects on S. cerevisiae YJM789 – YJM789 clinical isolate, OD600, 24 h, basal, primary screen (AID 1089).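 Also: growth of clinical yeast isolate S. cerevisiae YJM 789 seeded 1000 cells per well; test concentration not given here.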 Particulars: higher = more signal, called active from +8 up or from −8 down.
Experiment [13] is described as follows: S. pombe growth modifiers, basal conditions – strain 972, OD600, 24 h, no modulator, primary screen (AID 1090).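 Also: basal condition with compound alone and no growth modifier present; test concentration not given here.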 As to conditions: S. pombe 972 growth, higher = more signal, called active from +8 up or from −8 down.
Experiment [14] in a line: budding yeast growth modifiers under rapamycin – strain BY4716, OD600, 96 h, primary screen (AID 1091). Also: test concentration not given here. Particulars: S. cerevisiae BY4716 + rapamycin, higher = more signal, called active from +8 up or from −8 down.
For experiment [15], the target named is Torsin-1A-interacting protein 2 (Homo sapiens) (UniProt Q8NFQ8). Description: small molecules binding lysate-expressed LULL1 – cell lysate, human LULL1 lysate, 635/667 nm fluorescence, primary screen (AID 1092).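 Also: score merges per-feature 667 nm fluorescence with signal-to-noise.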 As to conditions: small-molecule microarray, hLULL1 lysate binding, 635 nm fluorescence; higher = more signal.
Chain of Torsin-1A-interacting protein 2 (Homo sapiens) (Q8NFQ8 whole entry, looked up): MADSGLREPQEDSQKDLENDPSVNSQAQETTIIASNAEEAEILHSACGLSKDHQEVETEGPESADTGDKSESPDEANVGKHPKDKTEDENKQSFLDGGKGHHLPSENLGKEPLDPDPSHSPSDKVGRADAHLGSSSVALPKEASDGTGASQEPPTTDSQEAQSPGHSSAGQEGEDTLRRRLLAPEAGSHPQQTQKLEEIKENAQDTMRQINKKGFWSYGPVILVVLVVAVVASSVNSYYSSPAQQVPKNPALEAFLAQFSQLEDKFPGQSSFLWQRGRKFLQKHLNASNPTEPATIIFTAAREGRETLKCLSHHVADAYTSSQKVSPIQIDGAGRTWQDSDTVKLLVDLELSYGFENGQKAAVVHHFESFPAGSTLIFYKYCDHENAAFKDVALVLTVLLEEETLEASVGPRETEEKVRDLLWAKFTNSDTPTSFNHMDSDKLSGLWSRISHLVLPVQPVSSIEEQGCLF
Experiment [16] is described as follows: optical density change of DRC41 E. coli – strain DRC41, OD650, 24 h, E. coli filamentation project, primary screen (AID 1093).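 Also: MC1000 strain lacking acrAB efflux and sulA so SOS filamentation is blocked; test concentration not given here.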 Particulars: E. coli DRC41 growth, higher = more signal, called active from +8 up or from −8 down.
A short description of experiment [17]: probe aLefty2 binding to arrayed compounds – biochemical, biotinylated probe, 635/667 nm fluorescence, primary screen (AID 1094).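 Also: score merges spot fluorescence near 667 nm with spot signal-to-noise ratio.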 As to conditions: small-molecule microarray, higher = more signal.
The test system of experiment [18] is Noggin (protein binding on small-molecule microarray). The experiment is described as follows: small molecules binding Noggin protein – biochemical, 635/667 nm fluorescence, primary screen (AID 1095).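 Also: score merges 667 nm feature fluorescence with signal to noise over triplicate slides.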 Particulars: 635 nm fluorescence, higher = more signal.
Experiment [19] has as its target Neurogenic locus notch homolog protein 3 (Homo sapiens) (UniProt Q9UM47). The experiment is described as follows: small molecules binding NOTCH3 protein – biochemical, 635/667 nm fluorescence, primary screen (AID 1096). As to conditions: small-molecule microarray, 635 nm fluorescence, higher = more signal.
Experiment [20] can be described thus: probe aEGFR binding to arrayed compounds – biochemical, biotinylated probe, 635/667 nm fluorescence, primary screen (AID 1097).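 Also: probe is a biotinylated anti-EGFR antibody binding compounds printed on slides; score combines fluorescence near 667 nm and signal to noise of each spot.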 Particulars: small-molecule microarray, higher = more signal.

Chain of Pro-neuregulin-1, membrane-bound isoform (Homo sapiens) (Q02297 whole entry, looked up, the tested form may be a part, canonical isoform): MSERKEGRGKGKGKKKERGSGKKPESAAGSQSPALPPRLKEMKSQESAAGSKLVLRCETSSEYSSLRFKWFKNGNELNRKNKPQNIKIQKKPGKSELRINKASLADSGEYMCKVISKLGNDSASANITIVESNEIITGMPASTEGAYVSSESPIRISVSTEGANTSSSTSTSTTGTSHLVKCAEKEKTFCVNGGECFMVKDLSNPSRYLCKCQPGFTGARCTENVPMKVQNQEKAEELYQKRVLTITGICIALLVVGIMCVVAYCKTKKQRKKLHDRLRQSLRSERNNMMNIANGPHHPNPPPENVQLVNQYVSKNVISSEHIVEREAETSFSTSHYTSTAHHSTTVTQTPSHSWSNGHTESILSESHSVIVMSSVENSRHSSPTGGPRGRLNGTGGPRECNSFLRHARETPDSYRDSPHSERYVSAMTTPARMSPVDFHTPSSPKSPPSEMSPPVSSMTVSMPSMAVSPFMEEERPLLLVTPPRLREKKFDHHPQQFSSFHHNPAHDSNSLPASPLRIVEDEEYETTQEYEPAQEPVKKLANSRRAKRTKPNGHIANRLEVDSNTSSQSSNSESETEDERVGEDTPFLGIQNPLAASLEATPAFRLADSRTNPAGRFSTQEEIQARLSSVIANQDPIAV
Chain of Neurogenic locus notch homolog protein 3 (Homo sapiens) (Q9UM47 whole entry, looked up): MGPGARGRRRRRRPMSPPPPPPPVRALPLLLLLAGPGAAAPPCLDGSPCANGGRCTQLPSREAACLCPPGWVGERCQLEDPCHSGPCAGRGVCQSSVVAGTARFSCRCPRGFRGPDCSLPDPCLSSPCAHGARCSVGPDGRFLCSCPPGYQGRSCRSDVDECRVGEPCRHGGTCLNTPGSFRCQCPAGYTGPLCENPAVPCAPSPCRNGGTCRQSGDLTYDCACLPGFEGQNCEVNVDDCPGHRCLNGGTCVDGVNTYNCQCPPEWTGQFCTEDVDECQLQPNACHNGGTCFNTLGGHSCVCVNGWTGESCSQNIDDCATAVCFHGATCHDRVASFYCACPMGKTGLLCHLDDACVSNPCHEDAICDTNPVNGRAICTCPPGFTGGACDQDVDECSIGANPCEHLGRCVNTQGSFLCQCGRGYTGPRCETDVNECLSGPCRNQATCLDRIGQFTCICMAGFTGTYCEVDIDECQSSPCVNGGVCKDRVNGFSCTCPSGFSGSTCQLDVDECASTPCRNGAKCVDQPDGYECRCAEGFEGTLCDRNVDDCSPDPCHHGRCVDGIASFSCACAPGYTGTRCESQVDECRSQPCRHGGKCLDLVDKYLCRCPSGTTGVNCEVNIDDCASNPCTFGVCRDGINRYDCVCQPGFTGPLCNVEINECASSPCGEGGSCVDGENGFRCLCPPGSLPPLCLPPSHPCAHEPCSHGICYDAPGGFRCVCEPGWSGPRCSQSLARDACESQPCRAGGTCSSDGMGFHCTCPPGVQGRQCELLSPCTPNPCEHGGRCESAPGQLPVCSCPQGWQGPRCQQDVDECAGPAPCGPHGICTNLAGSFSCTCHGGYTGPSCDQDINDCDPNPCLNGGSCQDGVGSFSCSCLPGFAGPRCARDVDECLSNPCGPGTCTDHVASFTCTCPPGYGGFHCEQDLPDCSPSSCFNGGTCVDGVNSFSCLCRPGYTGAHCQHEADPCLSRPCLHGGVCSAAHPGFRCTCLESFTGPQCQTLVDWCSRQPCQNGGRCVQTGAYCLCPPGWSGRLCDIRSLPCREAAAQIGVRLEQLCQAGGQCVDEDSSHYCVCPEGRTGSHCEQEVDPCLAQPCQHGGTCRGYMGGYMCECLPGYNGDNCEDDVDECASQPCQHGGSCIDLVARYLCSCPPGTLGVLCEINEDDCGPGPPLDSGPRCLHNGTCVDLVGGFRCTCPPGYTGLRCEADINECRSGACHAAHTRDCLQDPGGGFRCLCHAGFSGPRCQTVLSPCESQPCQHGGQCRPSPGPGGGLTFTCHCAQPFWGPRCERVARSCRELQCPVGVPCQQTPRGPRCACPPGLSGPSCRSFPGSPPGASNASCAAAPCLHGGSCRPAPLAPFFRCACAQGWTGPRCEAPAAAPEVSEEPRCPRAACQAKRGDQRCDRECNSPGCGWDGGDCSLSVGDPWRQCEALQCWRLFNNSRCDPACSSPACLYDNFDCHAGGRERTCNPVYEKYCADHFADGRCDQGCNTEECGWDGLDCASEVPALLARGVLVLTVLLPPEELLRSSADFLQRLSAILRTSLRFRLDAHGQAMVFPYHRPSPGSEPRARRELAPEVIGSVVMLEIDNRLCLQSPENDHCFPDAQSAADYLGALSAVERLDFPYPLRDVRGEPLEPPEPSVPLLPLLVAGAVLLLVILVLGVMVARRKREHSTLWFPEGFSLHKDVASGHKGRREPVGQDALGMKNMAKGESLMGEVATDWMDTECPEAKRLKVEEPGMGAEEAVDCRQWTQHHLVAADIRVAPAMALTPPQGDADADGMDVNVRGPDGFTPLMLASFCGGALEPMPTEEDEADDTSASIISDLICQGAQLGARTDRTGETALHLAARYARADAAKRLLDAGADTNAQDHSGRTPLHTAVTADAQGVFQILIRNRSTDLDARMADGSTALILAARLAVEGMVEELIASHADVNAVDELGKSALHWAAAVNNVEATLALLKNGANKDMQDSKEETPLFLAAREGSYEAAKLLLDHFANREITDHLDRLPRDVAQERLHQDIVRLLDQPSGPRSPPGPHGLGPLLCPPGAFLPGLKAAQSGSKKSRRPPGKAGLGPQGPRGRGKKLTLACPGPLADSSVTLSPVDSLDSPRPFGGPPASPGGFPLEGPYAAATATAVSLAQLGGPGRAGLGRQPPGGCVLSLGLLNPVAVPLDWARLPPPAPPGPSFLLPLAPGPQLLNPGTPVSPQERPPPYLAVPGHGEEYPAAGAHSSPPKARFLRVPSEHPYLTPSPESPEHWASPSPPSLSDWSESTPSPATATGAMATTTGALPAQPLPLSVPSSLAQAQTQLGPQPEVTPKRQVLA

`CN1C(=O)C2C=CC(C(O)c3cccc4ccccc34)N(N3CCCCC3)C2C1=O` (stereo not given): the composite z-score in experiment [1] was 0.827; in experiment [2] it was 1.12; in [3], -0.0122; in experiment [4] it was 0.691; in experiment [5], 1.48; in experiment [6], 1.67. Besides, the composite z-score in experiment [7] worked out at 1.19; in experiment [9], 0.785; in experiment [10] it was 0.0873; in experiment [11] it was 1.55; in [15] it was 2.86; in experiment [17], 0.101. The composite z-score in experiment [18] was 0.354; in experiment [19], 1.1; in experiment [20], 0.299. Further, the z-score was 1.09 (inactive) in experiment [8]; -0.0899 (inactive) in experiment [12]; 1.13 (inactive) in experiment [13]; 0.579 (inactive) in experiment [14]; -1.09 (inactive) in [16].

For the compound `[N-]=[N+]=NCc1ccccc1C[C@@]1(C(=O)N2CCCCC2)N=C(c2ccc(OCCCO)cc2)O[C@@H]1c1ccccc1`, the composite z-score in [1] is 0.0156; in [2], 0.317; in experiment [3], -0.0958; in experiment [4], 0.108; in [5] it was 1.09; in [6] it was 1.15. The composite z-score was 0.825 in [7]; 0.301 in experiment [9]; -0.0457 in experiment [10]; 0.424 in [11]; 2.2 in [15]; -0.0261 in experiment [17]. The composite z-score in [18] was -0.578; in [19], -0.426; in [20], 0.159. Besides, the z-score in [8] was -3.91 (inactive); in [12] it was 0.591 (inactive); in experiment [13], 1.08 (inactive); in experiment [14], 32.6 (active); in experiment [16], 0.685 (inactive).

On to `COCCOC(=O)N1C(=O)[C@@]2(c3cc(C#Cc4ccc(OC)cc4)ccc31)[C@H](c1ccccc1OCCO)N1[C@H](c3ccccc3)[C@H](c3ccccc3)OC(=O)[C@H]1[C@@H]2C(=O)N1CCCCCCC1`, for which the composite z-score in experiment [1] was 3.55; in experiment [2], 1.2; in [3], 0.903; in experiment [4], 0.573; in [5] it was 1.3; in [6], 1.7. Moreover, the composite z-score in experiment [7] was determined as 0.961; in experiment [9] it was 3.39; in [10] it was 1.47; in [11], 1.27; in experiment [15], 3.85; in experiment [17], 1.71. Also, the composite z-score in [18] is 1.97; in experiment [19], 0.841; in [20], 1.17. Also, the z-score in experiment [8] is -0.633 (inactive); in [12], -1.44 (inactive); in experiment [13], 0.423 (inactive); in experiment [14], 3.91 (inactive); in experiment [16] it was 1.53 (inactive).

Take `CC(C)Cc1ccc(CN2CC[C@@H](NC(=O)Nc3ccccc3)C2)cc1`: the composite z-score is -0.0474 in [1]; -0.0461 in experiment [2]; -0.173 in [3]; 0.118 in experiment [4]; -0.3 in experiment [5]; -0.54 in [6]. In addition, the composite z-score in experiment [7] is -0.0603; in experiment [9], -0.275; in experiment [10], 0.0505; in [11], -0.785; in experiment [15], -0.389; in experiment [17] it was -0.138. In addition, the composite z-score was -0.0751 in [18], -0.963 in experiment [19] and -0.0214 in experiment [20]. Moreover, the z-score was -0.445 (inactive) in experiment [8]; -21.2 (active) in experiment [12]; -21.2 (active) in [13]; -4.26 (inactive) in experiment [14]; -0.817 (inactive) in experiment [16].

As for `COC(=O)[C@@]1(Cc2ccccc2)[C@H]2c3cc(C(=O)N(C)C)n(CCN4CNCC4=O)c3C[C@H]2CN1C(=O)c1ccccc1`, the composite z-score in [1] is 1.13; in experiment [2], 1.89; in [3], 0.539; in experiment [4], 0.307; in [5] it was -0.0763; in experiment [6] it was 1.71. For the same compound, the composite z-score in [7] worked out at 1.22; in experiment [9], 2; in experiment [10], 0.478; in experiment [11] it was 0.304; in experiment [15] it was 1.42; in experiment [17], 0.96. Moreover, the composite z-score was -0.652 in experiment [18], 0.0743 in experiment [19] and 0.385 in experiment [20]. In addition, the z-score was 0.37 (inactive) in [8]; 0.258 (inactive) in experiment [12]; 0.707 (inactive) in experiment [13]; 0.1 (inactive) in experiment [14]; -0.0469 (inactive) in experiment [16].
